Source: PubChem BioAssay (NCATS)
Results filed as inconclusive are left out. The source made the active and inactive calls. Unless noted, the call rests on the fitted dose curve; in most records, active means well fitted curve in the direction sought with a large enough effect; inconclusive means small, poorly fitted or top-dose-only effect, or another doubt; inactive means no such curve, though single readings can be large; an effect the other way counts as inactive or inconclusive.

Tests used:
[1] = qHTS Assay for Identifying Gametocytocidal Compounds (AID 743244);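 further: on the % scale 0 is the no-effect control and ±100 the full control effect; actives lower the fluorescent signal which means gametocytes are killed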; details: P. falciparum 3D7 stage III-V gametocytes, alamarBlue, 72 h; max response: stronger effect = lower value
In short: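 P. falciparum 3D7 stage III–V gametocytes (20,000 cells/well) were exposed to compounds for 72 h at 37 °C, 5% CO2. AlamarBlue was then added for 24 h; decreased resorufin fluorescence (Ex 525/Em 598 nm) indicated loss of viability.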

[2] = qHTS assay for measurement of the activity of small molecule inhibitors on Zika virus induced Caspase-3 activity in human iPSC derived neural progenitor cells (hNPCs) (AID 1224857); further: % of control where 0% means no effect; nearly all actives have a fitted effect of over 65% in size
In short: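 hNPCs seeded 350 cells/well, cultured 16–20 h; compounds added 1 h before ZIKV (2 FFU/cell), 37 C 6 h. Caspase-Glo 3/7 luminescence after 30 min RT; % inhibition from induction scaled to uninfected (0%) and infected (100%) wells.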

[3] = qHTS assay for measurement of the activity of small molecule inhibitors on Zika virus induced Caspase-3 activity in human astrocytoma cells (AID 1224859);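 further: plate controls were ZIKV-infected untreated cells for no effect and uninfected cells for full effect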
In short: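 Luminescence read-out (Caspase-Glo 3/7, 30 min RT) of caspase activity in SNB-19 cells infected 6 h with ZIKV, 2 FFU/cell, after 1 h compound pretreatment; % inhibition from induction normalised to uninfected (0%) and infected (100%) wells.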

[4] = qHTS assay to identify small molecule inhibitors of chordoma cells - UCH-1 (AID 1259355); further: on the % scale 0 is the no-effect control and ±100 the full control effect; nearly all actives have a fitted effect of over 55% in size
In short: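 Cells (800/well) were seeded and left overnight at 37 C, 5% CO2, then treated with drugs at 15 concentrations plus a combination mix of auranofin, camptothecin, doxorubicin, rubitecan and topotecan. Viability after 48hr was read by CellTiter-Glo luminescence.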

[5] = qHTS assay to identify small molecule inhibitors of chordoma cells - UCH-2 (AID 1259356); further: on the % scale 0 is the no-effect control and ±100 the full control effect
[6] = P-glycoprotein substrates identified in KB-8-5-11 adenocarcinoma cell line, qHTS therapeutic library screen (AID 1346987); details: outcome: dose series up to 44.5 µM; further: on the % scale 0 is the no-effect control and ±100 the full control effect; nearly all actives have a fitted effect of over 65% in size
In short: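 KB-8-5-11, a colchicine-selected P-gp-overexpressing KB-3-1 subline, was grown without colchicine for the assay. Cells were seeded at 500 cells/well, dosed in concentration-response and incubated 72 h at 37 degree C, 5% CO2. Viability was read by CellTiter-Glo luminescence.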

[7] = qHTS of pediatric cancer cell lines to identify multiple opportunities for drug repurposing: Primary screen for TC32 cells (AID 1347089); further: on the % scale 0 is the no-effect control and ±100 the full control effect; nearly all actives have a fitted effect of over 60% in size
In short: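 Luminescent CellTiter-Glo read-out of metabolically active TC32 cells after 48 h compound exposure. Primary: MIPE 11-point, 0.78 nM–46 µM; NPC 8-point, 0.59 nM–46 µM. Confirmatory: 11-point dilutions.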

[8] = qHTS of pediatric cancer cell lines to identify multiple opportunities for drug repurposing: Primary screen for DAOY cells (AID 1347090);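 further: plate controls were DMSO for no effect and bortezomib for full effect; nearly all actives have a fitted effect of over 55% in size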
In short: (§1)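 Viability measured as metabolically active cells via CellTiter-Glo luminescence following 48 hours of compound exposure, 11-point dilutions in confirmatory testing. 500-1,000 cells/well plated 5 hours before dosing; controls were DMSO and 2.3 µM bortezomib.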

[9] = qHTS of pediatric cancer cell lines to identify multiple opportunities for drug repurposing: Primary screen for SJ-GBM2 cells (AID 1347091);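 further: plate controls were DMSO neutral control for no effect and bortezomib for full effect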
In short: as §1

[10] = qHTS profiling for inhibitors of Plasmodium falciparum (3D7) proliferation (AID 743322);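 further: infected erythrocytes exposed to compound for 72 h before lysis; 100% = DMSO vehicle wells and 0% = 0.29 µM artemisinin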; details: P. falciparum 3D7 proliferation; at 28.7 µM (top of the series)
In short: (§2)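 Erythrocytes infected with P. falciparum (0.3% parasitemia, 2.5% hematocrit) incubated with compounds 72 h at 37 C, 5% CO2. Lysis with saponin/Triton buffer containing SYBR Green I, overnight at room temperature in the dark; DNA fluorescence (485/535 nm) normalised to 0.29 uM artemisinin and DMSO.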

[11] = qHTS profiling for inhibitors of Plasmodium falciparum (DD2) proliferation (AID 743323; call rule not given here); details: lower = more inhibition; at 28.7 µM (top of the series)
In short: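 SYBR Green fluorescence (ex 485, em 535 nm) of lysed cultures gives parasite DNA content; wells normalized to artemisinin (0.29 uM) and DMSO controls. Infected red cells: 0.3% parasitemia, 2.5% hematocrit, 72 h, 37 C.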

[12] = qHTS profiling of the MIPE4 collection as inhibitors of Plasmodium falciparum (3D7) proliferation (AID 743344; call rule not given here;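 further: scaled between DMSO vehicle wells and 0.29 µM artemisinin as full inhibition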); details: P. falciparum 3D7 in erythrocytes, SYBR Green DNA fluorescence, 72 h; at 9.64 µM (top of the series) unless noted
In short: as §2

[13] = qHTS profiling of the MIPE4 collection as inhibitors of Plasmodium falciparum (DD2) proliferation (AID 743345; call rule not given here); details: P. falciparum Dd2 in erythrocytes, SYBR Green DNA, 72 h; at 9.64 µM (top of the series) unless noted
In short: as §2

[14] = qHTS profiling of the MIPE4 collection as inhibitors of Plasmodium falciparum (DD2) proliferation (Rep 2) (AID 743346; call rule not given here); details: P. falciparum Dd2 in erythrocytes, SYBR Green DNA, 72 h; at 9.64 µM (top of the series) unless noted
In short: as §2

[15] = qHTS profiling of the MIPE4 collection as inhibitors of Plasmodium falciparum (HB3) proliferation (AID 743347; call rule not given here;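 further: plate controls were DMSO vehicle wells for no effect and artemisinin wells for full effect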); details: P. falciparum HB3 in erythrocytes, SYBR Green DNA, 72 h; at 9.64 µM (top of the series) unless noted
In short: as §2

[16] = qHTS assay for cell viability of HEK293 cells (AID 743288); details: ATP luminescence (CellTiter-Glo), 18 h, stronger effect = lower value; further: on the % scale 0 is the no-effect control and ±100 the full control effect; nearly all actives have a fitted effect of over 50% in size
In short: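 Parental HEK293 cells were seeded at 2,000 cells/well, rested at least 5 h at 37 C, then exposed to compounds in DMSO for 18 h at 37 C. Viability was read as ATP-dependent luciferase luminescence after 30 min at room temperature.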

[17] = qHTS assay for cell viability of the p53RE-bla HCT-116 cell line (AID 743292); further: on the % scale 0 is the no-effect control and ±100 the full control effect; nearly all actives have a fitted effect of over 55% in size
In short: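 ATP-based luminescent viability (CellTiter-Glo, 30 min RT) after 16 h compound treatment at 37 C of p53RE-bla HCT-116 cells, seeded at 4,000 cells/well and rested 5 h before dosing.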

[18] = NS1 protein of Zika virus - qHTS assay to identify small molecule inhibitors in human HEK 293 cells (AID 1347053);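 further: plate controls were infected untreated cells for no effect and uninfected cells for full effect; nearly all actives have a fitted effect of over 55% in size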
In short: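 HEK 293 cells, seeded 20 h at 37 C, were pretreated with compound 1 h, then infected with ZIKV MR766 (MOI = 0.5) for 24 h. NS1 was read by TR-FRET with two anti-NS1 antibodies, normalized to uninfected and infected wells.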

CC(C)CCOC(=O)c1ccc(N(C)C)cc1
max response [1]: -13.7% (inactive) | outcome [2]: inactive | outcome [3]: inactive | outcome [4]: inactive | outcome [5]: inactive | outcome [6]: inactive | outcome [7]: inactive | outcome [8]: inactive | outcome [9]: inactive

CCCCCCCCCCOc1cc2c(=O)c(C(=O)OCC)c[nH]c2cc1OCC
max response [1]: -3.15% (inactive) | remaining parasite growth % (stronger effect = lower value) [10]: 0.552% | activity, percent of control [11]: 2.1% | parasite growth, % of DMSO control [12]: 7.74% [at 28.5 µM] | parasite growth remaining, % of DMSO control (lower = more inhibition) [13]: 7.98% [at 28.5 µM] | parasite growth, % of control (lower = inhibition) [14]: 14.5% [at 28.5 µM] | growth, % of control [15]: 3.33% [at 28.5 µM] | activity change, negative = inhibition [2]: 9.1% [at 4.53 µM] (inactive) | activity change, negative = inhibition [3]: -3.7% [at 4.53 µM] (inactive) | outcome [4]: inactive | outcome [5]: inactive | outcome [6]: inactive | activity change, negative = cytotoxic [7]: 8.44% [at 4.81 µM] (inactive) | activity change, negative = cytotoxic [8]: -4.32% [at 4.84 µM] (inactive) | activity change, negative = cytotoxic [9]: 5.74% [at 4.84 µM] (inactive)

Nc1ncnc(Nc2ccccc2)n1
max response [1]: -1.5% (inactive) | outcome [2]: inactive | outcome [3]: inactive | outcome [4]: inactive | outcome [5]: inactive | outcome [6]: inactive | outcome [7]: inactive | outcome [8]: inactive | outcome [9]: inactive

CC(=O)NS(=O)(=O)c1ccc(N)cc1
max response [1]: 2.53% (inactive) | max response [16]: -3.22% (inactive) | outcome [17]: inactive | outcome [2]: inactive | outcome [3]: inactive | outcome [4]: inactive | outcome [5]: inactive | outcome [6]: inactive | outcome [7]: inactive | outcome [8]: inactive | outcome [9]: inactive

CN[C@@H]1[C@@H](O)[C@@H](O[C@@H]2[C@H](O)[C@H](O[C@H]3OC(CN)=CC[C@H]3N)[C@@H](N)C[C@H]2N)OCC1(C)O (some centres undefined)
max response [1]: -9.46% (inactive) | outcome [2]: inactive | outcome [3]: inactive | outcome [4]: inactive | outcome [5]: inactive | outcome [6]: inactive | outcome [18]: inactive | outcome [7]: inactive | outcome [8]: inactive

Cn1c([N+](=O)[O-])cnc1COC(N)=O
max response [1]: 1.6% (inactive) | outcome [2]: inactive | outcome [3]: inactive | outcome [4]: inactive | outcome [5]: inactive | outcome [6]: inactive | outcome [18]: inactive | outcome [7]: inactive | outcome [9]: inactive

Cc1cc(OI)c(C(C)C)cc1-c1cc(C(C)C)c(OI)cc1C
max response [1]: 3.81% (inactive) | outcome [2]: inactive | outcome [3]: inactive | outcome [4]: inactive | outcome [5]: inactive | outcome [6]: inactive | outcome [7]: inactive | outcome [8]: inactive | outcome [9]: inactive

COc1ccc(O)cc1
max response [1]: -2.64% (inactive) | max response [16]: -0.79% (inactive) | outcome [17]: inactive | outcome [2]: inactive | outcome [3]: inactive | outcome [4]: inactive | outcome [5]: inactive | outcome [6]: inactive | outcome [18]: inactive | outcome [8]: inactive | outcome [9]: inactive

COc1cc(O)cc(O)c1
max response [1]: -9.75% (inactive) | outcome [2]: inactive | outcome [3]: inactive | outcome [4]: inactive | outcome [5]: inactive | outcome [6]: inactive | outcome [7]: inactive | outcome [8]: inactive | outcome [9]: inactive

C[N+](C)(C)CC(O)CC(=O)[O-] (centres undefined)
max response [1]: -7.85% (inactive) | outcome [2]: inactive | outcome [3]: inactive | outcome [4]: inactive | outcome [5]: inactive | outcome [6]: inactive | outcome [18]: inactive | outcome [7]: inactive | outcome [9]: inactive

CCCNC(C)C(=O)Nc1c(C)csc1C(=O)OC (centres undefined)
max response [1]: 7.96% (inactive) | outcome [2]: inactive | outcome [3]: inactive | outcome [4]: inactive | outcome [5]: inactive | outcome [6]: inactive | outcome [7]: inactive | outcome [8]: inactive | outcome [9]: inactive
